Screening results deposited in PubChem BioAssay by several laboratories.
Compounds with a hit are over-represented: about 2.6% of the library has one in this group of screens.
EWS-Fli inh – EWS/Fli transcriptional activity inhibition; hit rate 0.67% among 350,000; AID 651661; inhibition, % at 12.6 µM; A673 NR0B1-luciferase reporter, viability-normalised;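 active means mean inhibition of at least 50% after viability correction, with every replicate also passing that limit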;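 further: firefly luciferase signal divided by Alamar Blue viability fluorescence both relative to DMSO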
LGR2 inh – inhibitors of bursicon-induced Drosophila LGR2 receptor cAMP signaling; HEK293 LGR2, CRE-luciferase, bursicon-stimulated, 4 h; inhibition, % at 9.99 µM; hit rate 0.35% among 380,000;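 active means drop in luminescence signal, shown as inhibition above about 50% in the replicate tests, limit read from the data, passing the limit was not always enough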;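 further: agonist challenge used bursicon conditioned medium at about half maximal strength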
EBV LMP1 NFkB – inhibitors of Epstein-Barr LMP1-induced NF-kappaB reporter. LMP1-induced NF-kappaB luciferase reporter cells, luminescence. inhibition, % at 12.5 µM. hit rate 0.69% among 350,000; in the data active means inhibition above about 41%;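 further: 0% = neutral control wells and 100% = reference inhibitor control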
TWEAK Fn14 block – inhibitors of TWEAK-Fn14 interaction signaling | hit rate 2% among 360,000 | TWEAK-stimulated Fn14 reporter cells, luciferase luminescence, 8 h | AID 1159606 | inhibition, % at 10 µM; in the data active means inhibition above about 50%
TROY signal inh – inhibitors of TROY-dependent NF-kB signaling. Q293 LMP1-TROYcd NF-kB luciferase reporter, 4 h. inhibition, % at 10 µM. hit rate 0.98% among 360,000. AID 1347056;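 active means compounds whose plate-normalised and pattern-corrected inhibition of the luciferase reporter signal at the single screening dose is 50% or more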
* marks the source's active call; other numbers are inactive results.

For CCC(=O)N1C[C@@H](C)[C@H](OC)CN(C)C(=O)c2ccc(NC(=O)Nc3cccc(F)c3)cc2OC[C@@H]1C the results were EWS-Fli inh -2.1 and LGR2 inh 4.0.
For CCCN(CC)c1ncnc2[nH]ncc12 the results were EWS-Fli inh -8.1, LGR2 inh 17.4, EBV LMP1 NFkB 43.1*, TWEAK Fn14 block 66.7* and TROY signal inh 39.6.
N#Cc1nc(-c2ccco2)oc1NCCc1ccccc1 was read as EBV LMP1 NFkB -6.1 and TWEAK Fn14 block 61.5*.
For COc1ccc(N(C(=O)c2snc(C(N)=O)c2N)C(C(=O)NC2CCCC2)c2cccs2)cc1OC (stereo not drawn) the results were EWS-Fli inh 8.4, LGR2 inh -11.6, EBV LMP1 NFkB -8.8, TWEAK Fn14 block 9.7 and TROY signal inh -18.8.
`Cc1cc(C(=O)CSc2nc3ccccc3c(=O)[nH]2)c(C)n1CC1CCCO1` (stereo not drawn) gave EWS-Fli inh -51.9, LGR2 inh -27.2, EBV LMP1 NFkB -9.7, TWEAK Fn14 block 60.4* and TROY signal inh 42.4.
COC(=O)c1ccc2nc(-c3ccc(OC)c(OC)c3)c(Cc3ccc(OC)cc3C)n2c1 was read as EWS-Fli inh 3.5, LGR2 inh -4.2, TWEAK Fn14 block -13.3 and TROY signal inh 5.9.
For Nc1c(C(O)(C(F)(F)F)C(F)(F)F)cc(C(O)(C(F)(F)F)C(F)(F)F)c2ccccc12 the results were EBV LMP1 NFkB -12.7, TWEAK Fn14 block 44.5 and TROY signal inh 51.8*.
`CCCCCCC(=O)N(O)C1CC(=O)N(c2ccc(C)cc2)C1=O` (stereo not drawn) gave EBV LMP1 NFkB 51.4*, TWEAK Fn14 block -62.6 and TROY signal inh -0.8.
Screening C/C(=C\c1cccc(Cl)c1Cl)C(=O)c1c(C)cc(C)[nH]c1=O returned EWS-Fli inh 3.5, LGR2 inh 10.7, EBV LMP1 NFkB 3.9, TWEAK Fn14 block 72.4* and TROY signal inh 21.2.
Screening Cc1nc2sc3c(NCc4ccco4)ncnc3c2c2c1COC(C)(C)C2 returned EBV LMP1 NFkB 10.2, TWEAK Fn14 block 87.0* and TROY signal inh 55.0*.
For CN1CCN(S(=O)(=O)c2ccc(NC(=O)Nc3cccc(Cl)c3)cc2)CC1 the results were EBV LMP1 NFkB -10.8, TWEAK Fn14 block 3.3 and TROY signal inh -27.9.
CO[C@H](CN(C)C(=O)c1ccc2c(c1)OCO2)[C@@H](C)CN([C@@H](C)CO)S(=O)(=O)c1ccc(C)cc1 was read as EWS-Fli inh -3.9 and LGR2 inh -14.7.
Screening COc1ccc(CC2=CC(=O)c3ccccc3C2=O)cc1 returned EWS-Fli inh 69.0*, LGR2 inh -8.3, EBV LMP1 NFkB 7.1, TWEAK Fn14 block 29.3 and TROY signal inh 0.6.
`CCCOc1ccc(/C=C2/C(=O)ON=C2C)cc1OCC` gave EWS-Fli inh 25.7, LGR2 inh 16.0, EBV LMP1 NFkB 2.6, TWEAK Fn14 block 4.0 and TROY signal inh -18.1.
Screening O=S(=O)(Nc1ccc(-n2cccc2)cc1)c1ccc(Cl)c(Cl)c1 returned EWS-Fli inh 2.1, LGR2 inh 9.2, EBV LMP1 NFkB -0.5, TWEAK Fn14 block -26.5 and TROY signal inh 55.5*.
Screening CCCNC(=O)N1CC2(CN(CC3CC3)C2)c2c(n(C)c3cc(OC)ccc23)[C@H]1CO returned EWS-Fli inh -0.9 and LGR2 inh -14.8.
`Cc1ccc(NC(=O)C2CCCC2)cc1Cl` gave EWS-Fli inh -19.0, LGR2 inh -36.7, EBV LMP1 NFkB 7.7, TWEAK Fn14 block 2.9 and TROY signal inh -13.9.
For O=C1c2ccc(Cl)cc2S(=O)(=O)c2cccc(C(=O)N3CCN(c4ncc(Br)cn4)CC3)c21 the results were EWS-Fli inh 0.6, LGR2 inh 14.4, EBV LMP1 NFkB 13.4, TWEAK Fn14 block -19.6 and TROY signal inh 28.7.
O=C(CCNS(=O)(=O)c1ccc(Br)cc1)NCCc1ccccc1 was read as LGR2 inh 3.3, EBV LMP1 NFkB 3.1, TWEAK Fn14 block -8.0 and TROY signal inh 0.8.
`CC(C)N1CC2=C(OC(N)=C(C#N)C2c2cccnc2)/C(=C/c2cccnc2)C1` (stereo not drawn) gave EBV LMP1 NFkB 8.3, TWEAK Fn14 block 5.9 and TROY signal inh -8.8.
